Most compounds without a hit are left out; they make up all but 3.7% or so of the library.
NALP3 yeast inh: blocks the NALP3 inflammasome reconstituted in yeast | inhibition, % at 10 µM | 330,000 compounds, 0.39% hits | AID 2825 | Yeast reconstituted NLRP3/ASC/caspase-1, beta-gal luminescence, 24 h;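 active means inhibition of 50% or more; inactive means inhibition below 50%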
TIM10 inh: growth inhibitors of TIM10 yeast strain | S. cerevisiae TIM10 strain growth, BacTiter-Glo luminescence, 24 h | AID 463195 | inhibition, % at 10 µM | 330,000 compounds, 1.4% hits;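 active means inhibition of 40% or more at the single tested concentration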;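 further: wild-type TIM10 isogenic control strain grown at permissive 25 °C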
tim23-1 inh: growth inhibitors of tim23-1 mutant yeast | S. cerevisiae tim23-1 growth, BacTiter-Glo luminescence, 24 h | inhibition, % at 20 µM | 330,000 compounds, 1.3% hits | AID 463212;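 active means growth inhibition of the mutant yeast at or above 50%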;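 further: temperature-sensitive mutant grown at 25 °C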
PfHsp90 yeast 2: reduces growth (ATP signal) of yeast expressing P. falciparum Hsp90; 310,000 compounds, 0.32% hits; inhibition, % at 9.4 µM; AID 504621; S. cerevisiae expressing PfHsp90, BacTiter-Glo ATP, 48 h; yeast lacking PDR1 and PDR3 efflux regulators;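 active means every replicate shows inhibition above about 80%, whatever the replicate mean, limit read from the data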
tim10-1 inh: tim10-1 yeast growth inhibition. S. cerevisiae tim10-1 ts strain growth, BacTiter-Glo, 24 h. inhibition, % at 20 µM. 330,000 compounds, 2.2% hits. AID 463190;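 active means inhibition of at least 40%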;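 further: mutant grown at 25 °C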
NALP3 confirm: confirmation of NALP3 inhibitors in yeast; shares compounds with NALP3 yeast inh; yeast expressing human NALP3, luminescence; inhibition, % at 10 µM; 1,300 compounds, 81% hits; in the data active means inhibition above about 48%
Casp1-ASC yeast: active in yeast caspase-1-ASC counter-screen for NALP3 inhibitors. shares compounds with NALP3 yeast inh. yeast expressing Caspase-1-ASC, luminescence counter screen. inhibition, % at 10 µM. 1,000 compounds, 66% hits. AID 488784
NALP3 retest: confirmation retest of NALP3 inhibitors in yeast; 1,000 compounds, 53% hits; AID 488794; shares compounds with NALP3 yeast inh; yeast expressing human NALP3, luminescence read-out; inhibition, % at 10 µM
tim10-1 confirm: confirmation of tim10-1 mutant yeast growth inhibitors; shares compounds with tim10-1 inh; S. cerevisiae tim10-1 ts strain growth, BacTiter-Glo, 24 h; inhibition, % at 20 µM; 7,400 compounds, 56% hits; AID 463213;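 active means inhibition of yeast growth at or above a set limit in either of two repeat tests at 20 µM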;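 further: tim10-1 mutant grown at permissive 25 °C to find synthetic lethal compounds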
TIM10 conf: TIM10 yeast growth inhibition, confirmed; shares compounds with TIM10 inh; S. cerevisiae tim10 strain growth, BacTiter-Glo luminescence, 24 h; inhibition, % at 10 µM; 4,600 compounds, 63% hits; AID 463215;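 active means inhibition of yeast growth at or above a set limit in either of two replicates at 10 µM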; further: this counterscreen used the strain with wild-type TIM10
tim23-1 confirm: tim23-1 yeast growth inhibition, confirmed. S. cerevisiae tim23-1 growth, BacTiter-Glo luminescence, 24 h. 4,400 compounds, 83% hits. inhibition, % at 20 µM. shares compounds with tim23-1 inh;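 active means inhibition above about 39% in either of two replicate wells at 20 µM, limit read from the data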;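 further: temperature-sensitive tim23-1 mutant grown at 25 °C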
Of the large screens only hits and unclear results are named; the others gave an inactive call (follow-up assays come after a bar, where shown). Unless noted, no stated cut-off is given here; in the data, active means inhibition above about 50%; inactive means the rest.

Cc1sc(NC(=O)Cn2[nH]c(=O)c3ccccc3c2=O)nc1-c1ccccc1	none
CCOC(=O)c1c(CCl)nc2ccccc2c1-c1ccccc1	none
CCNC(=S)N1CCN(c2ccccc2OCC)CC1	none
COc1ccc(N2CCN(C(CNC(=O)C(=O)NCCc3c[nH]c4ccccc34)c3ccco3)CC2)cc1 (stereo not given)	none
CCOC(=O)c1ccc(NC(=O)NS(=O)(=O)c2ccc(C)cc2)cc1	none
O=C(NCCS(=O)(=O)N1CCN(Cc2ccccc2)CC1)c1ccccc1	none (no result: PfHsp90 yeast 2)
CCOC(=O)N1C(=O)C2(CCCCC2)N(c2ccccc2Cl)C1=S	NALP3 yeast inh 63.8, TIM10 inh 56.6, tim23-1 inh 77.7, tim10-1 inh 59.9 | NALP3 confirm 67.2 | Casp1-ASC yeast inactive | NALP3 retest 50.6 | tim10-1 confirm 52.2 | TIM10 conf inactive | tim23-1 confirm 68.0
CC(=O)C1CCC2C3CCC4=CC(=O)CC[C@]4(C)[C@@]3(F)C(O)C[C@]12C (stereo not given in full)	none
Cn1c(Cn2c(=O)sc3ccccc32)nnc1SCc1ccccc1	none
CCN1/C(=C/C=C/c2oc3ccc4ccccc4c3[n+]2CC)Oc2ccc3ccccc3c21	NALP3 yeast inh 59.3, TIM10 inh 61.7, tim23-1 inh 68.9, tim10-1 inh 54.4 (no result: PfHsp90 yeast 2) | NALP3 confirm 61.0 | tim10-1 confirm 56.2 | TIM10 conf 68.3 | tim23-1 confirm 64.2
CCc1nc(Nc2ccc3c(c2)OCCO3)c2oc3ccccc3c2n1	none
O=C(Nc1ccc2c(c1)OCCO2)c1cccc(Br)c1	NALP3 yeast inh 52.3, tim23-1 inh 56.0 | NALP3 confirm 73.5 | Casp1-ASC yeast 50.5 | NALP3 retest 50.5 | tim23-1 confirm 57.9
COc1ccccc1C(=O)COC(=O)Cc1c[nH]c2ccccc12	none (no result: PfHsp90 yeast 2)
O=C(Sc1cccc2cccnc12)c1ccccc1Br	NALP3 yeast inh 66, TIM10 inh 53, tim23-1 inh 89, tim10-1 inh 56 | NALP3 confirm 64 | tim10-1 confirm 72 | TIM10 conf 74 | tim23-1 confirm 67
CC(Oc1ccc(Br)cc1)C(=O)Nc1nc(-c2ccccn2)cs1 (stereo not given)	NALP3 yeast inh 51, tim23-1 inh 70, tim10-1 inh 45 (no result: PfHsp90 yeast 2) | NALP3 confirm 77 | Casp1-ASC yeast 89 | NALP3 retest 81 | tim10-1 confirm inactive | tim23-1 confirm 50
O=C(NC1CC1)c1ccc(-c2nc3ccccc3s2)s1	NALP3 yeast inh 60, TIM10 inh 53, tim23-1 inh 59 (no result: PfHsp90 yeast 2) | NALP3 confirm 55 | Casp1-ASC yeast 52 | NALP3 retest inactive | TIM10 conf 51 | tim23-1 confirm 68
COc1ccc(/C=C/C(=O)c2ccc(Cl)s2)cc1O	NALP3 yeast inh 54, TIM10 inh 68, tim23-1 inh 69, tim10-1 inh 53 | NALP3 confirm 70 | Casp1-ASC yeast inactive | NALP3 retest inactive | tim10-1 confirm 54 | TIM10 conf 44 | tim23-1 confirm 81
Cc1cccc(OCC(=O)N(Cc2ccc(F)cc2)C2CCS(=O)(=O)C2)c1C (stereo not given)	none
COC(=O)c1ccc2nc(NC(=O)C(C)C)sc2c1	none
CC(=C/c1ccccc1)/C=N/NC(=O)c1cccs1	NALP3 yeast inh 56, tim23-1 inh 64 (no result: PfHsp90 yeast 2) | NALP3 confirm inactive | tim23-1 confirm 55
O=C1C=C(c2cccc(Cl)c2)C[C@@H](c2ccc(Cl)cc2)C1	none
N#C/C(=C\c1cccc(Br)c1)C(=O)N1CCCCC1	NALP3 yeast inh 60, TIM10 inh 63, tim23-1 inh 81, tim10-1 inh 70 | NALP3 confirm 58 | Casp1-ASC yeast 68 | NALP3 retest 50 | tim10-1 confirm 68 | TIM10 conf 74 | tim23-1 confirm 73
COc1ccc(-n2c(COc3cccc4cccnc34)nnc2SCC(=O)O)cc1	none
